{
  "source": "PubChem BioAssay AID1566",
  "about": "(Sanford-Burnham Center for Chemical Genomics, 2009)",
  "note": "Hit rate of the full screen: of about 290,000 compounds, about 1,800 (0.62%) were called active. Many of the other results were omitted from the sample, so actives are more common in it than they were. Unmarked numbers belong to inactive results. Cut-off read from the data, not from the text of the source: active = inhibition above about 50%; inactive = the rest.",
  "data": [
    {"experiment": "NOD2 signaling inhibitors, cell-based, luminescence, uHTS, HEK293 (AID 1566)", "conditions": "HEK293 NOD2/NF-kB luciferase reporter, at 4 µM, stronger effect = higher value", "values": [
      {"compound": "CCOc1ccc(N(CC(=O)N2CCN(c3ccccc3OC)CC2)S(=O)(=O)c2ccc(F)cc2)cc1", "inhibition": "-13%"},
      {"compound": "C=CCc1cccc(/C=N/NC(=O)C[n+]2ccccc2)c1O", "inhibition": "53.2% (active)"},
      {"compound": "CN(C)CCNC(=O)c1cc2cc(Br)ccc2oc1=O", "inhibition": "-0.6%"},
      {"compound": "COc1ccc(S(=O)(=O)NCc2cccnc2)cc1OC", "inhibition": "6.9%"},
      {"compound": "CCN(CC)S(=O)(=O)c1ccc(/C(O)=C2/C(=O)C(=O)N(CCOC)C2c2ccccc2)cc1", "note": "(configuration not stated)", "inhibition": "8.8%"},
      {"compound": "CN(C)S(=O)(=O)c1cccc(NC(=O)c2ccncc2)c1", "inhibition": "12.4%"},
      {"compound": "O=C(O)c1cccc(-c2ccc(/C=C3/SC(=Nc4ccccc4)N(Cc4cccnc4)C3=O)o2)c1", "inhibition": "53.1% (active)"},
      {"compound": "COc1ccc(-c2csc(/C(C#N)=C\\c3ccc(OC)c([N+](=O)[O-])c3)n2)cc1", "inhibition": "25.7%"},
      {"compound": "Cc1cccc(-n2ncc3c(NC4CCCCC4)ncnc32)c1", "inhibition": "7.4%"},
      {"compound": "O=C(c1ccccc1)c1cc([N+](=O)[O-])ccc1N1CCOCC1", "inhibition": "5.9%"},
      {"compound": "CCC(CC)c1nnc(NC(=O)C2CC(=O)N(C3CCCC3)C2)s1", "note": "(configuration not stated)", "inhibition": "8%"},
      {"compound": "c1cc[n+](CCCC[n+]2ccccc2)cc1", "inhibition": "7.6%"},
      {"compound": "O=C(CSc1nc2ccccc2s1)N/N=C/c1ccc(C(=O)O)cc1", "inhibition": "12.9%"},
      {"compound": "CCC(=O)OCn1nnc2ccccc2c1=O", "inhibition": "7.6%"},
      {"compound": "Cc1cc(/C=C2\\SC(=S)NC2=O)c(C)n1-c1cccc(O)c1", "inhibition": "-226%"},
      {"compound": "CCC(C)c1cc(S(=O)(=O)N2CCOCC2)ccc1OC", "note": "(configuration not stated)", "inhibition": "-10.6%"},
      {"compound": "Cc1ccc2nc(NC(=O)c3ccccc3F)sc2c1", "inhibition": "-152%"},
      {"compound": "O=C(/C=C/c1ccccc1)NC(=S)Nc1ccccc1O", "inhibition": "0.9%"},
      {"compound": "CNC(=O)NNC(=O)c1csc(-c2ccc(C(F)(F)F)cc2Cl)n1", "inhibition": "14.2%"},
      {"compound": "O=C(COC(=O)c1ccc(Br)cc1)NC1CCCC1", "inhibition": "10.3%"},
      {"compound": "Cc1cccc(Nc2ncnc(N)c2[N+](=O)[O-])n1", "inhibition": "32%"},
      {"compound": "Cc1ccc(C2(c3ccc(C)cc3)CC2C(=O)Nc2ccc([N+](=O)[O-])cc2O)cc1", "note": "(configuration not stated)", "inhibition": "52.6% (active)"},
      {"compound": "c1ccc(-c2noc(-c3ccc4ccccc4c3)n2)nc1", "inhibition": "45%"},
      {"compound": "Cn1ccnc1C(=O)c1ccc(S(=O)(=O)N2CCCC2)cc1", "inhibition": "14.8%"},
      {"compound": "CCC(CC)N1CCN(S(=O)(=O)c2ccc(OC)cc2)CC1", "inhibition": "-0.3%"},
      {"compound": "Cc1cccc(-n2cc(C(=O)O)c(=O)cc2C)c1", "inhibition": "1.7%"},
      {"compound": "COc1ccc(Cl)cc1NC(=S)Nc1ccccc1C", "inhibition": "0.6%"},
      {"compound": "CC1CCN(C(=O)Cn2c(=O)oc3ccccc32)CC1", "inhibition": "-2.3%"},
      {"compound": "O=C(NCCc1ccc(F)cc1)Nc1ccccc1", "inhibition": "-13.6%"},
      {"compound": "O=C(NCCSCc1ccc(Cl)cc1)c1cccs1", "inhibition": "6.3%"},
      {"compound": "COc1cc(COc2ccc(-c3nnco3)cc2)ccc1OC(F)F", "inhibition": "6.2%"},
      {"compound": "CNc1nnc(-c2cc3ccccc3oc2=O)s1", "inhibition": "-76.8%"},
      {"compound": "CCCCCCn1ccc(=N)cc1", "inhibition": "40.3%"},
      {"compound": "Cc1cccc(NC2=NCC(=O)N2CCc2ccccc2)c1", "inhibition": "-0.2%"},
      {"compound": "CCOC(=O)C1=C(c2ccccc2)O/C(=C(/C#N)C(F)(F)F)S1", "inhibition": "51.4% (active)"},
      {"compound": "Cc1ccc(/C=N/c2sc3c(c2C(N)=O)CCCC3)o1", "inhibition": "-59.1%"},
      {"compound": "O=C(Nc1cnc2ccccc2c1)c1ccncc1", "inhibition": "-72%"},
      {"compound": "O=C(NC1=C(Nc2ccc(Cl)cc2)C(=O)c2ccccc2C1=O)c1ccccc1", "inhibition": "24.3%"},
      {"compound": "COc1ccccc1CCNC(=O)Nc1cccc([N+](=O)[O-])c1", "inhibition": "13.6%"},
      {"compound": "O=[N+]([O-])c1cccc2ccc(/C=C/c3cccc(Br)c3)nc12", "inhibition": "-19%"},
      {"compound": "c1ccc(CCNc2ncnc3ccccc23)cc1", "inhibition": "28.7%"},
      {"compound": "COC(=O)c1c(-c2cccs2)csc1NC(=O)CSc1ncnc2sc(C)c(C)c12", "inhibition": "51.2% (active)"},
      {"compound": "CN1/C(=C/C=C(/C#N)C(N)=O)C(C)(C)c2ccccc21", "inhibition": "-25.4%"},
      {"compound": "Cc1cc2c(c(=O)o1)C(C(C)C)C(C#N)=C(N)O2", "note": "(configuration not stated)", "inhibition": "6.9%"},
      {"compound": "COc1ccc(-n2c(C)cc(C(=O)COc3ccc(C)nc3[N+](=O)[O-])c2C)cc1", "inhibition": "-5.4%"},
      {"compound": "COCCNC(=S)N1CCN(c2nc(-c3ccc(Cl)cc3)cs2)CC1", "inhibition": "35.9%"},
      {"compound": "CC1(C)CC(NC(=O)c2cccc3ccccc23)CC(C)(C)N1", "inhibition": "-1.7%"},
      {"compound": "C=CCN=C1NN=C(c2ccc3c(c2)OCCO3)CS1", "inhibition": "37.7%"},
      {"compound": "CC(=O)Nc1ccc(OS(=O)(=O)c2ccc(Cl)cc2)cc1", "inhibition": "12.5%"},
      {"compound": "CC(=O)Nc1ccc(NC(=O)c2sc(-c3ccccc3)nc2C)cc1", "inhibition": "19.3%"},
      {"compound": "Cc1cc(N2CCN(c3nc(-c4ccc([N+](=O)[O-])cc4)cs3)CC2)c2ccccc2n1", "inhibition": "15.6%"},
      {"compound": "O=C(CN(CC1CCCO1)C(=O)CCC(=O)Nc1ccccn1)NCC1CCCO1", "note": "(configuration not stated)", "inhibition": "4.7%"},
      {"compound": "CCN=C1NN=C(c2ccc(C)cc2)CS1", "inhibition": "-71.4%"},
      {"compound": "Cc1ccc(Cn2c(=O)c3ccccc3n3c(SCC(=O)N4CCCCC4C)nnc23)cc1", "note": "(configuration not stated)", "inhibition": "8.3%"},
      {"compound": "Clc1ccc(/C=N/Nc2nnc(-c3ncc[nH]3)c3ccccc23)cc1", "inhibition": "-40.1%"},
      {"compound": "COc1nc(OC)nc(Oc2ccc(Cl)cc2[N+](=O)[O-])n1", "inhibition": "10.1%"},
      {"compound": "CCOC(=O)N1CCC(NC(=O)c2ccc3c(c2)N(C)CCS3)CC1", "inhibition": "4.6%"}
    ]}
  ]
}
